Among the test systems are NCI-H23 lung; NCI-H226 lung; NCI-H322M lung; HOP-62 NSCLC; NCI-H460 lung; HOP-92 NSCLC; NCI-H522 lung; A549/ATCC NSCLC; 786-0 renal; COLO 205 colon; DU-145 prostate; K-562 leukemia; MALME-3M melanoma; MDA-MB-231 breast; RXF 393 renal; SF-268 CNS; SF-295 CNS; SF-539 CNS; UACC-257 melanoma; M14 melanoma.
Common to all, as to experiment: NCI-60 one-dose screen, 48 h (100 = growth as untreated, 0 = no growth, -100 = all killed)
Conditions in all cases: 10 µM unless noted

This is part of a sample that, as a whole, favours compounds with a hit. Of some 83,000 tested, about 20% had one in any assay.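 Step 1: grow cells in 96-well plates. Step 2: add test compound at a single concentration. Step 3: incubate 48 h. Step 4: record percent growth.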 A number with no mark means an inactive call. Calls of active or inactive are those of the source. The calls were made as follows: active = growth percent below 10; inactive = the rest.

In the case of `COc1cc(C)cc(-c2c(-c3cc(N4CC(O)C4)nc(-c4cccnc4)n3)cnn2C)c1`, the growth is 77.9% in the experiment on NCI-H23 lung; 91.5% in the experiment on NCI-H226 lung; 101% with NCI-H322M lung; 111% in the experiment on HOP-62 NSCLC; 90.8% in the experiment on NCI-H460 lung; 74.7% in the experiment on HOP-92 NSCLC. Further, the growth in the experiment on NCI-H522 lung was 86.5%; in the experiment on A549/ATCC NSCLC, 84.9%; with 786-0 renal it was 81.6%; in the experiment with COLO 205 colon, 104%; in the experiment with DU-145 prostate, 89.5%; in the experiment with K-562 leukemia, 80.1%. Moreover, the growth was 104% in the experiment on MALME-3M melanoma; 55% with MDA-MB-231 breast; 77.9% with RXF 393 renal; 98.5% in the experiment on SF-268 CNS; 92.8% in the experiment with SF-295 CNS; 94.3% with SF-539 CNS. Further, the growth with UACC-257 melanoma was 109%; in the experiment with M14 melanoma, 90.6%.
On to `Cc1ccc(Nc2nc(N)nc(N)c2N=O)cc1Cl`, for which the growth in the experiment with NCI-H23 lung was 71.9%; in the experiment on NCI-H226 lung it was 94.1%; in the experiment on NCI-H322M lung it was 104%; in the experiment with HOP-62 NSCLC, 76%; in the experiment with NCI-H460 lung, 102%; in the experiment with HOP-92 NSCLC, 63%. The growth is 75.4% with NCI-H522 lung; 98.3% in the experiment on A549/ATCC NSCLC; 79.4% in the experiment with 786-0 renal; 111% in the experiment on COLO 205 colon; 73.7% with DU-145 prostate; 69.9% with K-562 leukemia. In addition, the growth is 82.2% in the experiment on MALME-3M melanoma; 95.6% in the experiment on MDA-MB-231 breast; 91.8% in the experiment with RXF 393 renal; 65.6% in the experiment on SF-268 CNS; 105% in the experiment with SF-295 CNS; 82% in the experiment with SF-539 CNS. The growth was 92.2% in the experiment with UACC-257 melanoma and 88.4% in the experiment on M14 melanoma.
Consider `N#CSCc1cc(Cl)c(CSC#N)cc1Cl`, for which the growth is 72.8% in the experiment with NCI-H23 lung; 73.3% in the experiment with NCI-H226 lung; 112% with NCI-H322M lung; 113% in the experiment with HOP-62 NSCLC; 74.6% with NCI-H460 lung; 11.8% in the experiment with HOP-92 NSCLC. Moreover, the growth was 22.5% with NCI-H522 lung; 120% in the experiment with A549/ATCC NSCLC; 71.4% in the experiment with 786-0 renal; 61.6% in the experiment with COLO 205 colon; 59.7% in the experiment with DU-145 prostate; 29.2% in the experiment on K-562 leukemia. Further, the growth is 58% with MALME-3M melanoma; 57.6% in the experiment on MDA-MB-231 breast; 34.3% in the experiment on RXF 393 renal; 63.3% with SF-268 CNS; 97.5% with SF-295 CNS; 45.7% in the experiment with SF-539 CNS. Moreover, the growth was 103% with UACC-257 melanoma and 27.4% in the experiment on M14 melanoma.
Regarding `Cc1ccc(S(=O)(=O)N(CCC(=O)O)c2ccccc2)cc1`, the growth in the experiment on NCI-H23 lung is 112%; in the experiment with NCI-H226 lung it was 109%; with NCI-H322M lung it was 122%; in the experiment on HOP-62 NSCLC, 96.2%; with NCI-H460 lung it was 112%; in the experiment on HOP-92 NSCLC, 102%. For the same molecule, the growth in the experiment with NCI-H522 lung is 109%; with A549/ATCC NSCLC, 104%; in the experiment on 786-0 renal, 94.3%; in the experiment with COLO 205 colon, 132%; in the experiment on DU-145 prostate, 111%; in the experiment with K-562 leukemia, 93.4%. Further, the growth with MALME-3M melanoma is 142%; in the experiment on MDA-MB-231 breast, 114%; in the experiment on RXF 393 renal, 152%; in the experiment with SF-268 CNS, 102%; with SF-295 CNS, 111%; with SF-539 CNS, 99.1%. The growth is 102% with UACC-257 melanoma and 107% in the experiment on M14 melanoma.
For `COc1cc(C(=O)n2nc(NCCCc3ccccc3)c3cc(N)ccc32)cc(OC)c1OC`, the growth in the experiment on NCI-H23 lung is 92.8%; in the experiment with NCI-H226 lung, 89.7%; in the experiment on NCI-H322M lung it was 106%; with HOP-62 NSCLC, 93.5%; in the experiment with NCI-H460 lung, 102%; in the experiment on HOP-92 NSCLC, 88.9%. For the same molecule, the growth was 74.6% with NCI-H522 lung; 93.3% with A549/ATCC NSCLC; 96.1% with 786-0 renal; 113% with COLO 205 colon; 106% in the experiment with DU-145 prostate; 88.9% in the experiment on K-562 leukemia. Moreover, the growth in the experiment with MALME-3M melanoma is 100%; with MDA-MB-231 breast it was 83.1%; in the experiment with RXF 393 renal, 101%; in the experiment with SF-268 CNS, 96.7%; in the experiment on SF-295 CNS, 81%; in the experiment on SF-539 CNS, 93.1%. In addition, the growth in the experiment on UACC-257 melanoma is 120%; in the experiment on M14 melanoma it was 93.6%.
Take `CC1=NC(=S)NC(c2ccccc2)/C1=C1/CC(c2ccccc2O)NN1` (stereo not given): the growth with NCI-H23 lung is 92.5%; in the experiment with NCI-H226 lung, 97%; in the experiment with NCI-H322M lung it was 101%; with HOP-62 NSCLC, 92.7%; in the experiment with NCI-H460 lung, 104%; in the experiment on HOP-92 NSCLC, 84.5%. The growth is 96.3% in the experiment on NCI-H522 lung; 100% with A549/ATCC NSCLC; 100% in the experiment on 786-0 renal; 105% in the experiment with COLO 205 colon; 101% with DU-145 prostate; 99.4% with K-562 leukemia. Further, the growth with MALME-3M melanoma was 97.9%; in the experiment with MDA-MB-231 breast, 94.8%; in the experiment with RXF 393 renal, 103%; in the experiment with SF-268 CNS it was 93.3%; in the experiment on SF-295 CNS it was 100%; in the experiment on SF-539 CNS it was 93.4%. For the same molecule, the growth in the experiment with UACC-257 melanoma was 107%; with M14 melanoma, 97.3%.
With `N#Cc1c(-c2ccc(F)cc2)cc(-c2cccc(Cl)c2)[nH]c1=O`, the growth in the experiment on NCI-H23 lung is 62.8%; in the experiment on NCI-H226 lung it was 54.1%; with NCI-H322M lung, 75.2%; in the experiment on HOP-62 NSCLC, 28%; in the experiment on NCI-H460 lung it was 86.8%; with HOP-92 NSCLC, 29.7%. Also, the growth in the experiment on NCI-H522 lung is 57.9%; in the experiment with A549/ATCC NSCLC, 46.3%; with 786-0 renal, 42.1%; in the experiment with COLO 205 colon it was 116%; in the experiment on DU-145 prostate, 73.9%; with K-562 leukemia, 56.2%. Moreover, the growth with MALME-3M melanoma was 70.1%; in the experiment with MDA-MB-231 breast it was 60.7%; in the experiment on RXF 393 renal, 51.7%; in the experiment on SF-268 CNS, 41.9%; with SF-295 CNS it was 71.4%; in the experiment with SF-539 CNS, 9.45% (active). Besides, the growth with UACC-257 melanoma is 93.8%; in the experiment with M14 melanoma, 82.3%.

Source of the values: PubChem BioAssay (NCI).
